The full ranking holds about 25,000 sequences; the median of “ln(normalized median fluorescence intensity)” is about 6.7, and the highest 2% start at about 10. This is one part of a sample in which the highest values are shown more often than they occur.
System: PfHDP1 homeodomain (GST-tagged)
Test: gcPBM binding intensity (ln(normalized median fluorescence intensity)); higher = stronger DNA binding
In short: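 Binding intensity values are the highest Masliner-normalised natural-log median intensity among replicate spots of either probe orientation. The binding step lasted 1 h in 1× PBS with 1% milk, 0.2 mg/ml BSA, 0.5% salmon testes DNA and 0.03% Triton X-100, using GST-tagged P. falciparum DNA-binding domains expressed in E. coli on an Agilent 4 × 180k array of primer-extended double-stranded 36-bp intergenic genomic probes plus negative controls. Alexa488 anti-GST antibody and a 488 nm scan detected bound protein.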

| Sequence | gcPBM binding intensity (ln) |
| --- | --- |
| GAATGTCTAATTTTGATGCACACTTTTGTGCAATTA [CACACA_site2902] | 11.1 |
| TATAATATTTGGTGCACACAAATTAACAACTGTTTA [CACACA_site3742] | 10.8 |
| TATTTTTTCTTTCATTGTACTTTTTTTTTGTTTTGT [XGTACX_site4081] | 6.8 |
| TATCTCTCTTTCTGCTGTACATAAAAATTATATAAT [XGTACX_site5961] | 7.19 |
| AATTAAAAAGTTTTTAATGTTTTTAATTTTTTCCAC [XGTACX_negctrl_site423] | 5.99 |
| AAATAAATCTTATGCACACAAATAATTAATGAAACA [CACACA_site5011] | 10.6 |
| CTTGTCATTGGGCACACACACATGTATAGGTTATTA [CACACA_site3058] | 6.49 |
| GTAGGCATTAAAAAATGTACAAAATATTATGAATTG [XGTACX_site1615] | 6.32 |
| ATACATAAAATTAAAACACACATTTGATTAAATACG [CACACA_site7088] | 6.6 |
| AATATAAATAATTATACACACTTAATATATATATAC [CACACA_site5533] | 6.53 |
| GAACATTTATTGTGTGTGCACAATTCTTTTTTAACC [GTGCAC_site9697] | 10.2 |
| TAATAATATATTTGTAGTACACAATTTTTTATAACT [XGTACX_site3951] | 6.34 |
| TAAAATAATATTTATGTGCACATATAATTATTAATT | 10.7 |
| GTGTATTTTGTGCGCACACACATGCAAAAAGAAATA [CACACA_site6660] | 9.54 |
| TTTGTATTACGTTTGTGTACATATACAATGTGTTTT [XGTACX_site7708] | 6.38 |
| CTCTTGTCATTTTGCACACACACATGGATAGGTTAT [CACACA_site5655] | 10.8 |
| AAAATTAACGAGTGCACACATATTTAGATAAAATAC [CACACA_site2936] | 11.3 |
| TTTCTTTTTAAATATATACACACCGTGGGTACATAT [CACACA_site9102] | 6.81 |
| GGCGTATGTGTATATACACACCCACGTATATATATA [CACACA_site9046] | 8.02 |

| Sequence | gcPBM binding intensity (ln) |
| --- | --- |
| ATATAAAGGTTTATTAGTACACATTAGAATACTTTT [XGTACX_site4492] | 6.22 |
| TAATTATTCTATTAAGTGCATATATTTTTAAAAAGA | 9.39 |
| TATATATATATATGTGCACACCAATTGTATGTAATA [CACACA_site3888] | 10.5 |
| AATTTTTTATATGTCACACATTTGTTATTATTATTA [CACACA_site4197] | 6.51 |
| AGAATTAAAAACAGTTGTACAAAAAGTTGTATAAAT [XGTACX_site411] | 7.41 |
| CATATGTATATGACTACACACAAGGGTGTACCTATA [CACACA_site6670] | 6.34 |
| AACTGTACAATTTTTGTGCACAATAATTATTAATAT [GTGCAC_site9462] | 11 |
| TATTATAAAATATACACATGCAAAAACAAAATTTAC [TGCATGCA_site1051] | 7.03 |
| ATATATCTACAAATATGTACACACACACATATATAT [XGTACX_site1075] | 6.9 |
| CATATTTCTTTATTGGCACACATTTTTTCAATTATA [CACACA_site1618] | 6.87 |
| AAATACTGTAAAAAAGCATGCCACTAATAATAATTA [TGCATGCA_site759] | 6.33 |
| TTTTTTTTGGTATAATGTACATTTTCACTTATGTAT [XGTACX_site3259] | 6.97 |
| TACTTTTTAGGAAAGTGTACAAGCATATAAGGAATA [XGTACX_site2834] | 6.83 |
| TATTTTATCATTTGCACACGCACACCCACATAAAAA [CACACA_site354] | 10.5 |
| GTATATCACACATTTGCATGTTGTCAATAGTTTATC [TGCATGCA_site134] | 6.93 |
| AATGATACTTAGGGGCATGTCTCTGGGGGCATAACC [CACACA_negctrl_site591] | 6.63 |
| TATGAAAAAATATATACACACATAATAAAGGTATAT [CACACA_site3737] | 6.42 |
| ATATATATTAATTTTGTGCACAAATGGAAATGTTTG [GTGCAC_site9971] | 10.9 |
| TTTTTATATTTTACATGTACATAAATATATTATATA [XGTACX_site958] | 6.46 |

| Sequence | gcPBM binding intensity (ln) |
| --- | --- |
| AAGAAAAACAATGAGATAAAGAAGAGAAAATATGTC [TGCATGCA_negctrl_site415] | 6.88 |
| ATATCAACTGAATTGTATAGGCGATAAAAGAAAAAA [CACACA_negctrl_site1334] | 6.58 |
| ACAGGAAAAAACAATTGTACATGTATATATATATAT [XGTACX_site7677] | 9.16 |
| AAAGAAATGAAATATACACACATACATAAATACATA [CACACA_site6081] | 6.68 |
| AACATAAATTACTTTTTACACACTAATATAAAATAC [CACACA_site8297] | 6.54 |
| ATAATATAAATATACACACACACATATATATATATA [CACACA_site2905] | 9.28 |
| ACTACGTGTCAAAAATATTAATTACAAATGAATAAA [GTGCAC_negctrl_site248] | 6.08 |
| TGAAATTTTATTAATGTGCACATATATTTATTGTTC | 10.8 |
| ATAATAAAAAAAAATGCACACATATATATATATATA [CACACA_site8766] | 9.5 |
| CTTAAAAACAAAAATGCACACATAATAAGCATATGT [CACACA_site9149] | 9.58 |
| GAAAAAAGGAAATAAAGAAAAAAAAAAATGAAATAT [XGTACX_negctrl_site318] | 6.22 |
| AAAATAAATAAATACACACACACGAATATATATATA [CACACA_site1683] | 8.57 |
| TTCTGTATACGGTGTGCACACAATTAAAAAAAAAAA [CACACA_site1416] | 10.8 |
| ATATTACACATATATGCACACATTGTAGTTATTTAT [CACACA_site8843] | 8.92 |
| TATATATATATATATGCACACATTTATACAATTTTA [CACACA_site2986] | 10.2 |
| CAAGCCCTTCTGCTTACACACAGTAATTATTGTGCA [CACACA_site7399] | 6.34 |
| TATATTAACAAAATGGTGCAATAATTTCTATATTGT [GTGCAC_site9430] | 10.4 |
| TCATTGAAAATTGTTGCACACATAATAATTAAATAT [CACACA_site8554] | 9.46 |
| ATATTATATATATAGGTGCGAGTATTTTATAAATAT [GTGCAC_site9889] | 6.93 |

From the supplement of paper PMC11417369
